# Laboratory results reported in the OligoGym collection.
# Target: ATP8A2
# Experiment: pooled miR-30 sensor sort-seq; sequence = guide strand
# Conditions: shRNA
# Also: reference of the scale not given here.
row,Sequence,sensor-assay potency score (higher = more potent)
1,TTCAACATAACACATTGCCTGA,-0.505
2,TTGATCTCTTGAGAGGCGCTTT,-0.359
3,TTCCTGACTAACAGCTCCGTGT,-0.616
4,TTAAAGTTCATGATATTGCATG,-0.75
5,TTGTGTTGAAGCCTTCGCCATT,-1.44

# Target: ATP8B3
# Experiment: as above
# Conditions: shRNA
row,Sequence,sensor-assay potency score (higher = more potent)
1,TTCTTTGACTGAGAAACCGAAG,-1.15
2,TTTTTGTGTCAAAACCAGCATA,-0.74
3,TAATTTTTGTGTCAAAACCAGC,-1.1
4,TTGGTCAACAGCAACTTCTCAG,-0.358
5,TTTGATGTTGCTCTTCTTGAGA,-0.55
6,TTCTCTGACAGCAGCTCGCAGG,-0.893
7,TTGACTGAGAAACCGAAGCCGA,-0.857
8,TTGGTCTTGTATTTCTTCCTTT,-0.502
9,TTTCTTGTCATTCCATTCCAGG,-1.26
10,TAGAAGTTGTACTTGGCCGTGC,1.18
11,TAGTACATCTGCACGTCCCAGT,0.127
12,TAAATGACCAGTCCATAGCAGG,-1.07

# Target: AVPR1B
# Experiment: as above
# Conditions: shRNA
row,Sequence,sensor-assay potency score (higher = more potent)
1,TTCACTGTTCGGATCTTGGCCC,0.0628
2,AAGATAGCCAGGGTGGTCCAGG,-1.04
3,TTTACAGATCTCATGGCAGATG,-1.02
4,TTGGTGGAATCTTCATCAGGGG,-0.225
5,TAAGTGCAGCACGAACAGGTGC,-0.436
6,TTTTTACAGATCTCATGGCAGA,-0.895
7,ATCTTCACTGTTCGGATCTTGG,-1.06
8,TTTAGGTTTTTACAGATCTCAT,-1.13
9,ATCTGGACACTGAAGAAGGGAG,-1.3
10,TTGAAGCCCATGTAGATCCAGG,-0.752
11,TTCTTGTCCCACACGGACCACA,-1.03
12,TTGGCCAGCTCCTCATCCCGGC,-0.765
13,TTGACTTTTAGGTTTTTACAGA,-0.906
14,AAACATGCTGAGCACCTGCAGG,-1.16
15,TTAGGTTTTTACAGATCTCATG,-1.16
16,TTGGTGACTCTTCAGGCCTGGG,-0.954
17,ATCAGGGGCATTCTTGTCCCAC,-1.06
18,TAGGTTTTTACAGATCTCATGG,0.26
19,TAGGTGGAGGCAAACATGCTGA,-0.677
20,TCTGCCAGCTCCAAGTCCCTTG,-1.14
21,TGGTGGAATCTTCATCAGGGGC,-1.82
22,TTTTAGGTTTTTACAGATCTCA,-0.253
23,TGACAGACAGCCAGGTAGCGGT,-1.51
